In PubChem BioAssay (Tox21):
Where “and” joins values, the source holds several entries; their conditions need not be identical. Identical values can stand only once. Inconclusive results are not listed. The source holds several records for some structures; these can differ, active in one and inactive in another. Calls of active or inactive are those of the source. Calls come from the whole dose curve; as a rule, active = well fitted activation curve with a large enough effect in the repeat runs; inconclusive = weak or mixed curves; inactive = no such curve, though single readings can be large or run the other way.

These molecules were tested against Nuclear receptor subfamily 1 group I member 2 (Homo sapiens) (UniProt O75469) (assay: Human pregnane X receptor (PXR) small molecule agonists, qHTS assay (AID 1346982; note: nearly all actives have a fitted effect of over 35% in size)). Conditions: PXR-Luc HepG2, CYP3A4 luciferase reporter, 24 h; series mostly up to 92.4 µM; activation: at the top concentration.
Description: National Center for Advancing Translational Sciences [NCATS]
NIH Chemical Genomics Center [NCGC]
U.S. Environmental Protection Agency [EPA]
National Institutes of Environmental Health Sciences [NIEHS]
National Toxicology Program [NTP]
The human pregnane X receptor (hPXR) regulates the expression of several drug metabolizing enzymes and induction of these proteins is a major mechanism for developing drug resistance in cancer. One such key enzyme catalyzing the drug metabolism is cytochrome P450 3A4 (CYP3A4). Changes in CYP3A4 expression affect drug metabolism, thereby reducing the therapeutic efficacy and altering toxicological response to a drug and which finally causes adverse drug interaction. To screen Tox21 libraries for compounds that activate hPXR-mediated CYP3A4 gene expression, PXR-Luc HepG2 cells were used.
PXR-Luc HepG2 cells were dispensed at 2,000 per well in 5uL of assay medium containing 5% charcoal-stripped FBS into white solid bottom 1536-well plates (Corning Life Sciences, Corning, NY) using a Multidrop Combi (Thermo Scientific, Waltham, MA) dispenser. The assay plates were incubated at 37 C and 5% CO2 for 5hr, and then 23nL of compounds dissolved in DMSO and positive control were transferred using a Pintool station (Wako, San Diego, CA). The assay plates were incubated at 37C and 5% CO2 for 24hr. For luciferase read, 4uL of ONE-Glo reagent (Promega Corporation, Madison, WI) was added to each well of the assay plates using Flying Reagent Dispenser (FRD, Aurora Discovery, San Diego, CA) and incubated the assay plates at room temperature for 30min. The luminescence signal was quantified using a ViewLux plate reader (Perkin Elmer, Shelton, CT).
% is set by controls: 0 for no effect and ±100 for the full control effect; potency is the fitted concentration of half-maximal effect.

Chain of Nuclear receptor subfamily 1 group I member 2 (Homo sapiens) (O75469 whole entry, looked up): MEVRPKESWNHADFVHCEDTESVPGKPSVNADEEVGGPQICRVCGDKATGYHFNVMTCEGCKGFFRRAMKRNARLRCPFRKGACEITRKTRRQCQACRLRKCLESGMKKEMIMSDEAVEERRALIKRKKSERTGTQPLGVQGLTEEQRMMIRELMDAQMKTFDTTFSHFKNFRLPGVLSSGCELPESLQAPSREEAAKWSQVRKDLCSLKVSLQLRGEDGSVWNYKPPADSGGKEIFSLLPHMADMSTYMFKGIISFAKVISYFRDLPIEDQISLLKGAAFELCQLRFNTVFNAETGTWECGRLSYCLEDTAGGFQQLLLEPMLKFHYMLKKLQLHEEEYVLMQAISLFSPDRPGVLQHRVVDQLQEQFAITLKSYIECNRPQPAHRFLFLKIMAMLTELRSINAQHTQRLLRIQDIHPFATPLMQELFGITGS

Row | SMILES | Potency | activation
1 | CCCC(=O)O | inactive | –
2 | CC(CCC(=O)O)(c1ccc(O)cc1)c1ccc(O)cc1 | inactive | –
3 | CCC(C)CO (stereo not given) | inactive | –
4 | CCCc1c(OCCCCc2nn[nH]n2)ccc(C(C)=O)c1O | 61.1 µM (active) and inactive | –
5 | CCC(C)(O)CCCC(C)C (stereo not given) | inactive | –
6 | COC(C)COC(C)COC(C)CO (stereo not given) | inactive | –
7 | CC1=CCC(C(C)(C)O)CC1 (stereo not given) | 54.8 µM (active) and inactive | –
8 | O=C(OCc1ccccc1)c1ccccc1O | inactive | –
9 | CCCCCCCCCC(=O)OC | 47.7 µM (active) and inactive | –
10 | COc1c(Cl)c(Cl)c(Cl)c(Cl)c1Cl | inactive | –
11 | CCCCc1oc2ccccc2c1C(=O)c1cc(I)c(OCCN(CC)CC)c(I)c1 | 3.09 µM (active) and 4.22 µM (active) | –
12 | CCOCCOCCO | inactive | –
13 | C[C@]12CCC(=O)C=C1CC[C@@H]1[C@@H]2C(=O)C[C@@]2(C)[C@H]1CC[C@]2(O)C(=O)CO | – | 2.57% [at 42.5 µM] (inactive)
14 | OC[C@H]1O[C@@H]2O[C@H]3[C@H](O)[C@@H](O)[C@@H](O[C@H]4[C@H](O)[C@@H](O)[C@@H](O[C@H]5[C@H](O)[C@@H](O)[C@@H](O[C@H]6[C@H](O)[C@@H](O)[C@@H](O[C@H]7[C@H](O)[C@@H](O)[C@@H](O[C@H]8[C@H](O)[C@@H](O)[C@@H](O[C@H]1[C@H](O)[C@H]2O)O[C@@H]8CO)O[C@@H]7CO)O[C@@H]6CO)O[C@@H]5CO)O[C@@H]4CO)O[C@@H]3CO | inactive | –
15 | O=C1c2cccc(O)c2C(=O)c2c(O)cccc21 | – | -0.871% (inactive)
16 | CC(=O)O[C@]1(C(C)=O)CC[C@H]2[C@@H]3C=C(Cl)C4=CC(=O)[C@@H]5C[C@@H]5[C@]4(C)[C@H]3CC[C@@]21C | 61.1 µM (active) and inactive | –
17 | O=[N+]([O-])c1ccc2c(c1)Cc1ccccc1-2 | 48.5 µM (active) and 54.5 µM (active) | –
18 | Cc1cccc([N+](=O)[O-])c1C | inactive | –
19 | CCCCC(CC)COCC1CO1 (stereo not given) | inactive | –
20 | c1ccc2sc(SSN3CCOCC3)nc2c1 | 61 µM (active) and 68.6 µM (active) | –

Row | SMILES | Potency | activation
21 | NC=O | – | 14.1% (inactive)
22 | Nc1ccc(S(=O)(=O)Nc2cnc3ccccc3n2)cc1 | inactive | –
23 | Nc1ccc(Nc2ccccc2)cc1 | 24.1 µM (active) and 19.3 µM (active) and 34.4 µM (active) | –
24 | Cc1cc2nc3c(=O)[nH]c(=O)nc-3n(C[C@H](O)[C@H](O)[C@H](O)CO)c2cc1C | 30.3 µM (active) and inactive | –
25 | COC(=O)c1ccccc1 | inactive | –
26 | CC(C)=CCCC(C)CCO (stereo not given) | inactive | –
27 | CCCCOCCOCCOCCO | inactive | –
28 | Cc1c(C(N)=O)cc([N+](=O)[O-])cc1[N+](=O)[O-] | inactive | –
29 | O=C(COc1ccc(Cl)cc1)N1CCN(Cc2ccc3c(c2)OCO3)CC1 | 34.4 µM (active) and inactive | –
30 | CN(C)CCN(Cc1cccs1)c1ccccn1 | 20 µM (active) and inactive | –
31 | CCCCC(CC)COP(=O)(OCC(CC)CCCC)OCC(CC)CCCC (stereo not given) | inactive and 4.86 µM (active) | –
32 | CC(=O)CC/C=C(\C)CCC=C(C)C | inactive and 54.5 µM (active) | –
33 | COc1ccc(C(=O)CC(=O)c2ccc(C(C)(C)C)cc2)cc1 | 65.8 µM (active) and inactive | –
34 | OC1CCCCCCCCCCC1 | 61.7 µM (active) and inactive | –
35 | Nc1ccc(Cl)cc1Cl | inactive | –
36 | Cn1cnc([N+](=O)[O-])c1Sc1ncnc2nc[nH]c12 | – | -5.21% [at 42.5 µM] (inactive)
37 | c1ccc2cc(Nc3ccc(Nc4ccc5ccccc5c4)cc3)ccc2c1 | inactive | –
38 | Cc1[nH]c(=O)c(C#N)cc1-c1ccncc1 | 1.37 µM (active) | –
39 | O=Cc1ccccc1O | – | 10.2% (inactive)
40 | C[Si](C)(C)O[Si](C)(C)C | 68.2 µM (active) and inactive | –
